Results published in PubChem BioAssay (NCI).
Compounds without any hit were thinned out: in the full panel of roughly 83,000, 20% have a hit.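 Activity criterion: percent growth below 10, measured after cells in 96-well plates were exposed to a single compound concentration for 48 hours.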 Unmarked numbers belong to inactive results. Activity calls are given as the source filed them.

Experiments:
Experiment in all cases: NCI-60 one-dose screen, 48 h (100 = growth as untreated, 0 = no growth, -100 = all killed)
Settings in all cases: 10 µM unless noted
HCT-15 colon = system: HCT-15 colon
HT29 colon = system: HT29 colon
SNB-75 CNS = system: SNB-75 CNS
U251 CNS = system: U251 CNS
PC-3 prostate = system: PC-3 prostate
SK-MEL-5 melanoma = system: SK-MEL-5 melanoma
UACC-62 melanoma = system: UACC-62 melanoma
LOX IMVI melanoma = system: LOX IMVI melanoma
SK-MEL-28 melanoma = system: SK-MEL-28 melanoma
SK-MEL-2 melanoma = system: SK-MEL-2 melanoma
EKVX NSCLC = system: EKVX NSCLC
SN12C renal = system: SN12C renal
UO-31 renal = system: UO-31 renal
TK-10 renal = system: TK-10 renal
ACHN renal = system: ACHN renal
CAKI-1 renal = system: CAKI-1 renal
A498 renal = system: A498 renal
CCRF-CEM leukemia = system: CCRF-CEM leukemia
SNB-19 CNS = system: SNB-19 CNS
MOLT-4 leukemia = system: MOLT-4 leukemia

| SMILES | growth (HCT-15 colon) | growth (HT29 colon) | growth (SNB-75 CNS) | growth (U251 CNS) | growth (PC-3 prostate) | growth (SK-MEL-5 melanoma) | growth (UACC-62 melanoma) | growth (LOX IMVI melanoma) | growth (SK-MEL-28 melanoma) | growth (SK-MEL-2 melanoma) | growth (EKVX NSCLC) | growth (SN12C renal) | growth (UO-31 renal) | growth (TK-10 renal) | growth (ACHN renal) | growth (CAKI-1 renal) | growth (A498 renal) | growth (CCRF-CEM leukemia) | growth (SNB-19 CNS) | growth (MOLT-4 leukemia) |
| --- | --- | --- | --- | --- | --- | --- | --- | --- | --- | --- | --- | --- | --- | --- | --- | --- | --- | --- | --- | --- |
| Cc1cc(=O)oc2cc(OC(=O)N3CCN(C)CC3)ccc12 | 99.4% | 114% | 73.1% | 107% | 96.7% | 102% | 97.6% | 95.1% | 101% | 116% | 99.2% | 97.9% | 85.3% | 125% | 96.6% | 89.7% | 105% | 104% |  |  |
| COc1cc(C(=O)c2cc(C)c3[nH]c4ccc(C)cc4c3c2C)cc(OC)c1OC | 8.81% (active) | 10.6% | 39.7% | 19.2% | 23.4% |  | 62.7% | 10.9% | 57.1% | 60.4% | 44.1% | 22.5% | 24.9% | 87.5% | 26.4% | 24.2% | -8.86% (active) | 14.2% | 52.2% | 16.8% |
| S=c1nc(-c2ccccc2)oc(=NC2CCCCC2)n1C1CCCCC1 | 16.1% | 49.5% | 68.2% | 18.8% | 3.69% (active) |  | 70.9% | 30.1% | 107% | 37.9% | 24.4% | 67.9% | 46.5% | 32.8% | 15.4% |  | 86.8% | -6.7% (active) | 28.7% | 0.447% (active) |
| COc1ccc(C(=O)n2nc(-c3ccccc3)nc2N)cc1OC | 96.8% | 91.9% | 81.1% | 90.4% | 87.9% | 93.3% | 86.7% |  | 107% |  | 88.2% | 90.5% | 70.5% | 112% | 82.4% | 84.3% | 83.7% | 86.8% | 95.7% | 87.8% |
| NCCCNc1nc2ccccc2c2c(=O)c3cc(OC(F)(F)F)ccc3sc12 | -78.1% (active) | -32.9% (active) | 58.6% | -63% (active) | 42.9% |  | 88.9% | -97.3% (active) | 84.7% | 89.3% | 67.9% | 41.3% | 33.8% | 64.7% | -22.8% (active) | -72.7% (active) | 21.4% | -2.58% (active) |  | -39.5% (active) |
| CCOC(=O)c1c2c(n(-c3ccc(C#N)cc3)c1-c1ccccc1)C=CCC2 | 76.9% | 68.2% | 83.9% | 99.7% | 70.1% | 92.8% | 75% | 84% | 102% | 79.6% | 93.2% | 101% | 81.8% | 96.5% | 86.8% | 76.4% | 96.7% | 95.8% |  | 81.2% |
| c1ccc(-c2nc3nonc3nc2-c2ccccc2)cc1 | 68.3% | 82.7% | 65.4% | 58.3% | 46.5% | 63.8% | 58.7% | 56% | 90.3% | 79% | 67% | 68.7% | 36.3% | 81.4% |  | 51% | -10.9% (active) | 80.7% |  | 70.9% |
| COc1ccc(C(Cc2ccccc2)NCCN2CCOCC2)cc1 (stereo unspecified) | 99.8% | 87.7% | 97.4% | 108% | 93.8% |  | 100% | 91.4% | 103% | 95.9% | 104% | 99.6% | 84.5% | 95.4% | 106% | 98.8% | 101% | 113% |  | 93.8% |
